The term AC50 denotes the midpoint of the concentration-response curve, whichever way the signal moves.

The structures appear in SMILES notation. Active and inactive are the calls of the source. Rule for the calls: active = hit-call score of the fitted dose curve at least 0.9, where 1 is the maximum; inactive = score below 0.9.

Read-out in experiment [1]: Transforming growth factor beta 1 (TGFb1), TGFB1 (gene 7040)
Nature of the experiment: BSK_KF3CT_TGFb1: BioMAP Diversity Plus: KF3CT Assay for Transforming growth factor beta 1 (TGFb1) Biomarker Activity (AID 2283072). The conditions noted are these: primary human keratinocytes with fibroblasts; actives raise or lower the signal. The method in brief:
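Primary human skin cells (keratinocytes, foreskin fibroblasts) were co-cultured, exposed to test chemical and sampled at 24 h. TGF-b1 levels were measured by ELISA and fitted bidirectionally relative to DMSO.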

Read-out in experiment [2]: C-C motif chemokine 2 (Homo sapiens) (UniProt P13500)
Nature of the experiment: BSK_KF3CT_MCP1: BioMAP Diversity Plus: KF3CT Assay for Monocyte Chemoattractant Protein 1 (MCP1/CCL2) Biomarker Activity (AID 2283073). The conditions noted are these: primary human keratinocytes with fibroblasts; actives raise or lower the signal. The method in brief: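 Human keratinocyte plus foreskin fibroblast primary co-culture exposed to chemical for 24 h. MCP-1 levels measured by ELISA. Bidirectional curve fitting relative to DMSO negative control as baseline.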

Read-out in experiment [3]: Matrix Metallopeptidase 9 (MMP9), MMP9 (gene 4318)
Briefly: BSK_KF3CT_MMP9: BioMAP Diversity Plus: KF3CT Assay for Matrix Metallopeptidase 9 (MMP9) Biomarker Activity (AID 2283074).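 For AC50: MMP9 protein level quantified by ELISA in the co-culture.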 The following applies: primary human keratinocytes with fibroblasts; actives raise or lower the signal. In outline: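 Keratinocyte plus foreskin fibroblast human primary skin co-culture was dosed with chemical and MMP-9 was quantified by ELISA 24 h later. Bidirectional curve fitting used DMSO as negative control and activity baseline.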

Read-out in experiment [4]: urokinase plasminogen activator (uPA), PLAU (gene 5328)
Nature of the experiment: BSK_KF3CT_uPA: BioMAP Diversity Plus: KF3CT Assay for urokinase plasminogen activator (uPA) Biomarker Activity (AID 2283075). The conditions noted are these: primary human keratinocytes with fibroblasts; actives raise or lower the signal. The method in brief:
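Human keratinocyte plus foreskin fibroblast primary co-culture exposed to chemical for 24 h. uPA levels were quantified by ELISA, and activity was fitted bidirectionally against a DMSO negative-control baseline.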

Read-out in experiment [5]: CD40, CD40 (gene 958)
Nature of the experiment: BSK_LPS_CD40: BioMAP Diversity Plus: LPS Assay for CD40 Biomarker Activity (AID 2283076). The following applies: primary human HUVEC with PBMC; actives raise or lower the signal. The method in brief: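 Primary human umbilical vein endothelial cells co-cultured with peripheral blood mononuclear cells, LPS-stimulated, were dosed with chemical and read 24 h later. CD40 levels were measured by ELISA and fitted bidirectionally against DMSO as negative control and baseline.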

Read-out in experiment [6]: E-selectin (Homo sapiens) (UniProt P16581)
Nature of the experiment: BSK_LPS_Eselectin: BioMAP Diversity Plus: LPS Assay for Eselectin Biomarker Activity (AID 2283077). The conditions noted are these: primary human HUVEC with PBMC; actives raise or lower the signal. The method in brief: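 Human umbilical vein endothelial cells co-cultured with peripheral blood mononuclear cells under LPS stimulation; E-selectin measured by ELISA 24 h after chemical dosing. Activity fitted bidirectionally against DMSO as negative control and baseline.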

Read-out in experiment [7]: Interleukin-8 (IL8), CXCL8 (gene 3576)
Nature of the experiment: BSK_LPS_IL8: BioMAP Diversity Plus: LPS Assay for Interleukin-8 (IL8) Biomarker Activity (AID 2283078). The following applies: primary human HUVEC with PBMC; actives raise or lower the signal. In outline: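 Human umbilical vein endothelial cells co-cultured with PBMC were stimulated with LPS; IL-8 levels were measured by ELISA 24 h after chemical dosing. Activity was fitted bidirectionally against DMSO as negative control and baseline.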

Experiment [8] in a line: BSK_LPS_SRB: Viability Assessment in the BioMAP Diversity Plus: LPS Assay (AID 2283079).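 Note: total protein by sulforhodamine B absorbance as a cytotoxicity measure; measured one day after compound addition; fitted in both directions against DMSO so loss or gain of signal counts.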 The following applies: primary human HUVEC with PBMC. In outline: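 Human umbilical vein endothelial cells co-cultured with PBMC (LPS system) were dosed for 24 h. Total protein was stained with 0.1% sulforhodamine B after 10% TCA fixation, read at 560 nm, and fitted bidirectionally against DMSO baseline.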

Read-out in experiment [9]: Interleukin-1 alpha (IL1a), IL1A (gene 3552)
Briefly: BSK_LPS_IL1a: BioMAP Diversity Plus: LPS Assay for Interleukin-1 alpha (IL1a) Biomarker Activity (AID 2283080). The conditions noted are these: primary human HUVEC with PBMC; actives raise or lower the signal. In outline: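 Human umbilical vein endothelial cells co-cultured with peripheral blood mononuclear cells were LPS-stimulated and exposed to test chemicals for 24 h. IL-1 alpha was quantified by ELISA, with bidirectional curve fitting against DMSO as the negative control and baseline.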

Read-out in experiment [10]: Monocyte Chemoattractant Protein-1 (MCP1), CCL2 (gene 6347)
Nature of the experiment: BSK_LPS_MCP1: BioMAP Diversity Plus: LPS Assay for Monocyte Chemoattractant Protein-1 (MCP1) Biomarker Activity (AID 2283081).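 For AC50: co-culture stimulated with LPS; secreted MCP-1 protein quantified by ELISA in culture supernatant.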 The conditions noted are these: primary human HUVEC with PBMC; actives raise or lower the signal. In outline:
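HUVEC plus PBMC co-culture (human primary cells, LPS system) exposed to test chemical for 24 h; MCP-1 measured by ELISA. Bidirectional curve fitting against DMSO baseline; parallel SRB total-protein staining flags overt cytotoxicity.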

Experiment [11] can be described thus: BSK_LPS_PGE2: BioMAP Diversity Plus: LPS Assay for Prostaglandin E2 (PGE2) Biomarker Activity (AID 2283082).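 For AC50: secreted prostaglandin E2 measured by ELISA in LPS-stimulated co-culture.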 The conditions noted are these: primary human HUVEC with PBMC; actives raise or lower the signal. In outline:
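LPS-activated HUVEC/PBMC co-culture; cmpd dosed, 24 h; PGE2 by ELISA; bidirectional fit vs DMSO; SRB (0.1%, TCA-fixed, 560 nm) in parallel plates for overt cytotox.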

Read-out in experiment [12]: Macrophage colony-stimulating factor (MCSF), CSF1 (gene 1435)
Nature of the experiment: BSK_LPS_MCSF: BioMAP Diversity Plus: LPS Assay for Macrophage colony-stimulating factor (MCSF) Biomarker Activity (AID 2283083). The following applies: primary human HUVEC with PBMC; actives raise or lower the signal. The method in brief: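 Human umbilical vein endothelial cells co-cultured with peripheral blood mononuclear cells were exposed to compound for 24 h. M-CSF levels were measured by ELISA, and bidirectional curve fitting used DMSO as the negative control and baseline.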

Read-out in experiment [13]: Tissue Factor, F3 (gene 2152)
Briefly: BSK_LPS_TissueFactor: BioMAP Diversity Plus: LPS Assay for Tissue Factor Biomarker Activity (AID 2283084). The following applies: primary human HUVEC with PBMC; actives raise or lower the signal. The method in brief: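 Human umbilical vein endothelial cells co-cultured with peripheral blood mononuclear cells were dosed and stimulated with LPS. Cell-surface CD142 was quantified by ELISA at 24 h. Activity was fitted bidirectionally against DMSO baseline.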

Read-out in experiment [14]: Tumor necrosis factor (Homo sapiens) (UniProt P01375)
Nature of the experiment: BSK_LPS_TNFa: BioMAP Diversity Plus: LPS Assay for Tumour Necrosis Factor alpha (TNFa) Biomarker Activity (AID 2283085). The conditions noted are these: primary human HUVEC with PBMC; actives raise or lower the signal. In outline:
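Read-out is ELISA of TNFa in primary human endothelial cell–PBMC co-cultures at 24 h after compound. Activity in either direction was fitted against DMSO.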

Read-out in experiment [15]: Vascular cell adhesion molecule 1 (VCAM1), VCAM1 (gene 7412)
Nature of the experiment: BSK_LPS_VCAM1: BioMAP Diversity Plus: LPS Assay for Vascular cell adhesion molecule 1 (VCAM1) Biomarker Activity (AID 2283086). The conditions noted are these: primary human HUVEC with PBMC; actives raise or lower the signal. In outline:
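HUVEC + PBMC co-culture, LPS system; compound 24 h; VCAM-1 by ELISA; bidirectional fit vs DMSO control; parallel SRB (0.1%, TCA-fixed, 560 nm) for cytotoxicity.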

Read-out in experiment [16]: CD38, CD38 (gene 952)
Nature of the experiment: BSK_SAg_CD38: BioMAP Diversity Plus: SAg Assay for CD38 Biomarker Activity (AID 2283087). The conditions noted are these: primary human HUVEC with PBMC; actives raise or lower the signal. The method in brief:
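Human HUVEC plus PBMC co-culture stimulated with superantigen; CD38 measured by ELISA 24 h after chemical dosing. Fluorescence read-out, bidirectional fit against DMSO; cytotoxicity tracked in parallel by SRB and Alamar Blue.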

Read-out in experiment [17]: CD40, CD40 (gene 958)
Briefly: BSK_SAg_CD40: BioMAP Diversity Plus: SAg Assay for CD40 Biomarker Activity (AID 2283088). The conditions noted are these: primary human HUVEC with PBMC; actives raise or lower the signal. In outline: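 Human umbilical vein endothelial cells co-cultured with PBMC; CD40 levels measured by ELISA with fluorescence read-out 24 h after chemical dosing. Gain or loss of signal fitted bidirectionally against DMSO baseline.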

Read-out in experiment [18]: CD69, CD69 (gene 969)
Nature of the experiment: BSK_SAg_CD69: BioMAP Diversity Plus: SAg Assay for CD69 Biomarker Activity (AID 2283089).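 For AC50: cell surface CD69 protein quantified by ELISA with fluorescence detection.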 The conditions noted are these: primary human HUVEC with PBMC; actives raise or lower the signal. The method in brief: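 Endothelial/PBMC co-culture; chemical added; 24 h incubation; CD69 ELISA with fluorescence detection; bidirectional fit vs DMSO.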

Read-out in experiment [19]: Monocyte Chemoattractant Protein-1 (MCP1), CCL2 (gene 6347)
Nature of the experiment: BSK_SAg_MCP1: BioMAP Diversity Plus: SAg Assay for Monocyte Chemoattractant Protein-1 (MCP1) Biomarker Activity (AID 2283090). The following applies: primary human HUVEC with PBMC; actives raise or lower the signal. The method in brief: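 MCP-1 levels in the endothelial–PBMC SAg co-culture were quantified by ELISA at 24 h post-dosing; both increases and decreases versus DMSO scored. Cytotoxicity monitored by SRB total protein in parallel cultures.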

Read-out in experiment [20]: E-selectin (Homo sapiens) (UniProt P16581)
Briefly: BSK_SAg_Eselectin: BioMAP Diversity Plus: SAg Assay for Eselectin Biomarker Activity (AID 2283091). The conditions noted are these: primary human HUVEC with PBMC; actives raise or lower the signal. The method in brief:
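HUVEC co-cultured with PBMC, compound dosed then read at 24 h; E-selectin measured by ELISA. Activity fitted bidirectionally against DMSO as negative control and baseline.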

Sequence of Tumor necrosis factor (Homo sapiens) (P01375 whole entry, looked up): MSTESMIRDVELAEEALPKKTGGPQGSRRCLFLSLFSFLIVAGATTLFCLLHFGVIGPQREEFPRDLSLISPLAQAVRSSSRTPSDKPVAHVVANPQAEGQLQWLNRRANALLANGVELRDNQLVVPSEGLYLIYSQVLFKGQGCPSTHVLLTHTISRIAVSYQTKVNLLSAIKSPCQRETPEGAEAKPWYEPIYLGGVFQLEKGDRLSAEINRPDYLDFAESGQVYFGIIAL
Sequence of E-selectin (Homo sapiens) (P16581 whole entry, looked up): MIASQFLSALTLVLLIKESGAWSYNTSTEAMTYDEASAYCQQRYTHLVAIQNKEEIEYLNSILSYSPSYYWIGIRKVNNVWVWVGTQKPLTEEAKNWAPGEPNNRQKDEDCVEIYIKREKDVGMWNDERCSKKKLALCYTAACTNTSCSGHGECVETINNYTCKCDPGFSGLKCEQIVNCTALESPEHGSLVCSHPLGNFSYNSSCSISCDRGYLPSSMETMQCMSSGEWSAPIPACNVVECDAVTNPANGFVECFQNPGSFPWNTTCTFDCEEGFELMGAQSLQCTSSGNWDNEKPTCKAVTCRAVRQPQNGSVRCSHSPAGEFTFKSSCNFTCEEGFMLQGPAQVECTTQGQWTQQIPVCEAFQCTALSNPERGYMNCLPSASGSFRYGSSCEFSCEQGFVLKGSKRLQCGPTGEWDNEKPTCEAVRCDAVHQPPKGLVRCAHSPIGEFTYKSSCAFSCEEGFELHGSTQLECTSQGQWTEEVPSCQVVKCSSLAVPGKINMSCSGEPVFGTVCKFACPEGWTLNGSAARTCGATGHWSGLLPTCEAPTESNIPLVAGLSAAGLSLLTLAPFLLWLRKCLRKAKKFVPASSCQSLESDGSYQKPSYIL

On to `CCCCCCCCCCCCO`, for which the AC50 in experiment [1] was 30.9 µM (active); in experiment [2], 35 µM (active); in [3] it was 33 µM (active); in experiment [4], 30.4 µM (active); in [6], 19.8 µM (active); in [8], 30.4 µM (active). In addition, the AC50 in experiment [9] was 36.3 µM (active); in [10] it was 34.8 µM (active); in experiment [12], 32.2 µM (active); in [13] it was 19.8 µM (active); in experiment [14], 29.7 µM (active); in [15], 19.8 µM (active). In addition, the half-maximal activity concentration (AC50) in [16] is 34.7 µM (active); in [17] it was 31.6 µM (active); in [18], 31 µM (active); in [19], 30.4 µM (active); in experiment [20] it was 31.7 µM (active). Further, the result in experiment [5], in experiment [7] and in experiment [11] was inactive.
Take `CCCOC(=O)c1cc(O)c(O)c(O)c1`: the half-maximal activity concentration (AC50) in experiment [1] was 1.53 µM (active); in [4], 3.97 µM (active); in [11], 4.97 µM (active); in experiment [19], 29 µM (active); in [20] it was 14.3 µM (active). Further, the result in experiment [2], in experiment [3], in experiment [6], in [7], in experiment [8] and in experiment [9] was inactive. For the same molecule, the outcome in experiment [10], in experiment [12], in experiment [13], in experiment [14], in experiment [15] and in experiment [16] was inactive. Besides, the outcome in experiment [17] and in experiment [18] was inactive.
As for `Cc1c2ccccc2c(C)c2c1ccc1ccccc12`, the outcome in experiment [1], in [2], in experiment [3], in [4], in experiment [6] and in experiment [7] was inactive. Further, the result in [11], in experiment [13], in experiment [14] and in [19] was inactive. Also, the half-maximal activity concentration (AC50) in experiment [8] is 24.8 µM (active); in experiment [9] it was 26.8 µM (active); in experiment [10], 25.3 µM (active); in experiment [12], 20 µM (active); in experiment [15], 24.1 µM (active); in experiment [16], 28.6 µM (active). The results for the AC50 in experiment [17], in experiment [18] and in experiment [20] were 22.3 µM (active), 20 µM (active) and 5.2 µM (active), respectively.
Consider `OCCO`, for which the outcome in experiment [1], in [3], in [4], in [6], in experiment [7] and in [8] was inactive. Further, the result in [9], in experiment [10], in [11], in experiment [12], in experiment [13] and in [14] was inactive. Moreover, the result in experiment [15], in [17], in experiment [18], in [19] and in experiment [20] was inactive.
`Cc1ncc(CO)c(CO)c1O`: the outcome in experiment [1], in experiment [2], in experiment [3], in [4], in [5] and in experiment [6] was inactive. The result in experiment [7], in [8], in [9], in experiment [10], in [11] and in experiment [12] was inactive. The outcome in experiment [13], in [14], in experiment [15], in [16], in experiment [17] and in experiment [18] was inactive. For the same molecule, the result in [19] and in experiment [20] was inactive.
Consider `Clc1cc(Cl)c2c(c1)N=C1CCCCCN1C2`, for which the outcome in experiment [1], in experiment [2], in [3], in experiment [4], in [6] and in [7] was inactive. The outcome in experiment [8], in [9], in experiment [10], in experiment [11], in experiment [12] and in experiment [13] was inactive. Besides, the outcome in experiment [14], in experiment [15], in experiment [16], in experiment [17], in experiment [18] and in [19] was inactive. The result in [20] was inactive.

(Values after PubChem BioAssay (EPA / NIEHS).)
